Sampled rows, rich in hits. Any-hit rate of the full collection: about 6.8%.
KB-3-1 tox – KB-3-1 parental cell cytotoxicity. KB-3-1 viability, CellTiter-Glo ATP luminescence, 72 h. Potency, µM (highest dose often 46.1 µM), hits mostly cytotoxic. actives 1.4% (n = 400,000); also: % is scaled to controls: 0 for no effect and ±100 for the full control effect; nearly all actives have a fitted effect of over 60% in size
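Cytotoxicity measured as CellTiter-Glo luminescence after 72 h at 37 C. Compound titrations were pinned onto drug-naive KB-3-1 parental adenocarcinoma cells grown in DMEM with 10% FBS, and normalized data fitted to concentration-response curves.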
PTAP TSG101 blk – blocks PTAP/TSG101 interaction to inhibit HIV-1 budding; Potency, µM (titrated, usually from 115 µM), without a hit: at the top dose activity change, negative = inhibition, actives largely listed as inhibitors; 340,000 tested, under 10 active; Q99816; Fluorescence polarization, FITC-PTAP peptide / Tsg101 binding; active = well fitted inhibition curve with a large enough effect in the main read-out, with a control signal flat, not every such curve was filed as active; inconclusive = small, poorly fitted or top-dose-only effect, or effect the other way, or a change in a side signal; inactive = no such curve, though single readings can be large or run the other way; also: % of control where 0% means no effect
Target sequence (Q99816 whole entry, looked up): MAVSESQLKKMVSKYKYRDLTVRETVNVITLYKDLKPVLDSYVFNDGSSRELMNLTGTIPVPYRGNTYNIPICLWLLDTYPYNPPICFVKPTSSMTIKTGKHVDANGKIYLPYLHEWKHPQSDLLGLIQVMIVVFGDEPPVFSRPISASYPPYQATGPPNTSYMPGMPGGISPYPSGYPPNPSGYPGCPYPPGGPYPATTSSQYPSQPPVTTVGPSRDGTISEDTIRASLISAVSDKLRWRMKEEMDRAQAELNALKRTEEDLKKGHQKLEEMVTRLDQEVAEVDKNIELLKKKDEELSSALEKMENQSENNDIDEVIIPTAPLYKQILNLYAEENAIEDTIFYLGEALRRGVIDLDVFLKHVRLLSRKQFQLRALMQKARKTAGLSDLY
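Steps: Tsg101 binding domain dispensed (10 uM final), compounds pinned in DMSO, FITC-labeled PTAP-motif peptide added (50 nM final); after 20 min binding at room temperature, polarization measured.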
MCF10A rereplic – DNA re-replication induction in MCF 10a cells | Potency, µM (doses to about 46.1 µM), for the others: top-dose activity, positive = re-replication, usual class: activators | MCF 10A DNA re-replication, Hoechst nuclear intensity, 48 h | actives 2.9% (n = 350,000); also: % of control where 0% means no effect; nearly all actives have a fitted effect of over 50% in size
KB-V1 MDR tox – KB-V1 MDR subline cytotoxicity | KB-V1 MDR cells viability, CellTiter-Glo, 72 h | Potency, µM (series often up to 46.1 µM), actives largely listed as cytotoxic | actives 3.4% (n = 400,000); also: % is scaled to controls: 0 for no effect and ±100 for the full control effect; nearly all actives have a fitted effect of over 60% in size
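Compound-treated KB-V1 multidrug-resistant cells, 72 h, 37 degrees C; viability by CellTiter-Glo. Fitted qHTS curves give the values.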
PINK1 expr mod – changes PINK1 expression; PINK1 immunofluorescence, high-content cytometry, 24 h; Potency, µM (top dose mostly 76.6 µM), for inactives: at the top dose activation (PINK1 increase), most hits filed as activators; actives 0.2% (n = 410,000); AID 624263; active = well fitted activation curve with a large enough effect; inconclusive = small, poorly fitted or top-dose-only effect; cell line not stated here; also: % of control where 0% means no effect; nearly all actives have a fitted effect of over 65% in size
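Stable cell line, 250 cells/well, 12 h attachment; compounds pinned at 5 concentrations, 24 h; CCCP control. Fixed with nuclear dye, primary antibodies 12 h at 10 degrees C, secondary plus cell stain; laser-scanning cytometer read.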
SW480 rerep – inducers of DNA re-replication in SW480 colon cancer cells | AID 624297 | SW480 DNA re-replication, Hoechst DNA content imaging, 48 h | actives 1.8% (n = 340,000) | Potency, µM (titrated, usually from 46.1 µM), for inactives: at the highest dose re-replication activation, hits mostly activators; also: % of control where 0% means no effect; nearly all actives have a fitted effect of over 55% in size
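Compounds, transferred as 23 nL by pin tool, were incubated with cells for 48 hr; DNA content per nucleus was then quantified by Hoechst staining and fluorescence plate imaging.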
* marks the source's active call; other numbers are inactive results; i = inactive; ? = inconclusive; nt = no result given; ! = not active in a repeat; [ ] = another dose, or the depositor's remark. Unless noted, calls follow the shape of the dose curve; as a rule, active = well fitted curve in the direction sought with a large enough effect; inconclusive = small, poorly fitted or top-dose-only effect, or another doubt; inactive = no such curve, though single readings can be large; an effect the other way counts as inactive or inconclusive. Potency is read from the fitted curve at half-maximal effect.

SMILES	KB-3-1 tox	PTAP TSG101 blk	MCF10A rereplic	KB-V1 MDR tox	PINK1 expr mod	SW480 rerep
CC(C)c1ccc(NC(=S)NC2CCCCCC2)cc1	i	-4%	?	i	?	?
COC(=O)c1cc(OC)c(OC)cc1NC(=O)Cc1ccccc1[N+](=O)[O-]	i	nt	-17%	2.3µM*	8%[38.3 µM]	-8%
COc1cccc2c1Oc1nc(-c3ccccc3)nc(SCC(=O)N3CCCCC3)c1C2	i	nt	nt	i	-2%	nt
CC(=O)N(C)c1ccc(OCC(O)Cn2c3ccc(Cl)cc3c3cc(Cl)ccc32)cc1 (stereo not drawn)	21µM*	4%	?	21µM*	3%	?
COc1ccc2c(c1)c1c(c(=O)n(Cc3ccccc3)c(=O)n1Cc1cc(C)ccc1C)n2C	i	nt	nt	i	1%	nt
CCC1=Nc2cc(C(=O)NCc3cccnc3)ccc2Sc2ccc(C)cc21	?	-3%	2.3µM*	?	3%	3.7µM*
COc1ccc(C(C)=O)cc1CSc1nc(Nc2ccc(F)c(F)c2)c2ccccc2n1	nt	nt	nt	nt	-1%	nt
Cc1ccc(C2=NNC(=Nc3ccc(F)cc3)SC2)cc1	i	0%	-8%	?	?	25%
CCOc1cc2sc(N3CCC(C(=O)Nc4ccc(C)cc4C)CC3)nc2cc1Br	i	nt	nt	i	1%	nt
Cc1ccc(-c2cc3nc(-c4ccccc4)cc(N4CCC5(CC4)OCCO5)n3n2)cc1	i	2%	?	i	2%	18µM*
CC1=CC(C)(C)N(C(=O)CN2C(=O)CCC2=O)c2ccccc21	i	-8%	0%	?	0%	-5%
CC1CCCCN1C(=O)CSc1nnc(-c2ccccc2O)o1 (stereo not drawn)	13µM*	0%	11%	?	2%	?
C/C(=N\NC(=O)COc1ccccc1-c1ccccc1)c1ccccn1	?	1%	18%	4.1µM*	1%	?
Cc1nn(-c2ccc(F)cc2)c(Cl)c1/C=C(\CCC(=O)O)c1nc2ccccc2s1	i	-8%	18µM*	i	-1%[38.3 µM]	-2%
Cc1cc(NC(=O)Cn2c(=O)nc(-c3ccccc3F)c3cc(Cl)ccc32)ccc1Br	i	nt	nt	i	3%	nt
CCc1cccc(C)c1NC(=O)C1CCN(c2nnc(C)c3c(C)n(-c4ccccc4)nc23)CC1	nt	nt	nt	nt	3%	nt
CC(=O)C1=C(C)OC(N)=C(C#N)C1c1cc([N+](=O)[O-])ccc1Cl (stereo not drawn)	i	2%	?	i	0%	3.3µM*
CCC(C)(C)NC(=O)C(c1ccc(C)o1)N(C(=O)c1csnn1)c1cccc(F)c1 (stereo not drawn)	i	-3%	0%	16µM*	2%	-1%
O=C(CC(c1cccs1)N1Cc2ccccc2C1=O)Nc1ccccc1 (stereo not drawn)	i	nt	nt	i	-4%	nt
CN(C(=O)c1cccc(C(F)(F)F)c1)C1CCCc2ccccc21 (stereo not drawn)	i	-4%	15%	i	-2%	13%
COCC1CCCN(Cc2ccc3c(c2)CN(C(=O)c2cnn(C(C)C)c2)CCO3)C1 (stereo not drawn)	nt	nt	nt	nt	0%	nt
CC(=O)[C@@H]1[C@@H]2C(=O)N(Cc3ccccc3)C(=O)[C@@H]2C2c3ccccc3C=CN21 (stereo partly drawn)	i	-14%	5.8µM*	i	11µM*	4%
Cc1cc(-c2nc3cc(F)ccc3s2)ccc1N	?	0%	10µM*	18µM*	7%	18µM*
COC(=O)c1c(-c2ccc(Br)cc2)csc1NC(=O)Cc1ccc(OC)c(OC)c1	?	-5%	-4%	7.3µM*	-1%	16%
N#CC1=C(N)Oc2ccc3ccc(O)cc3c2C1c1cccnc1 (stereo not drawn)	i	-4%	2%	i	nt	0%
SMILES	KB-3-1 tox	PTAP TSG101 blk	MCF10A rereplic	KB-V1 MDR tox	PINK1 expr mod	SW480 rerep
CC(C)OP(=O)(OC(C)C)C(NC(=O)c1ccc(Br)cc1)c1ccccc1 (stereo not drawn)	?	38%	?	3.7µM*	?	?
CCN(CC)C(=O)n1cnc(-c2ccccc2)c1-c1ccccc1	i	-11%	25%	21µM*	-3%	0%
CCOc1ccc2ccccc2c1/C=N\NC(=O)c1ccc([N+](=O)[O-])cc1	i	-2%	1%	i	1%	23µM*
CC(C)(C)NC(=O)C(OC(=O)Cn1nnc(-c2ccc(F)cc2)n1)c1ccncc1 (stereo not drawn)	i	-13%	21µM*	i	?	12%
CCN(CC)c1ccc2cc(C(=O)Nc3ccccn3)c(=O)oc2c1	i	?	1.3µM*	i	6%	?
Cc1ccc(N2CCN(c3ccc(NCc4nc5ccccc5n4C)cc3)CC2)cc1	i	-1%	?	4.6µM*	6%	18%
O=C(COCc1cc(-c2ccc3c(c2)OCO3)on1)Nc1cc(Cl)ccc1O	i	nt	nt	i	1%	nt
COc1cc(-c2nc3ccc4ccccc4c3c3c2CCC3)cc(OC)c1OC	i	-5%	16%	i	-1%	1%
CCN1CCc2c(sc(NC(=O)c3ccc(S(=O)(=O)N(CC)c4ccccc4)cc3)c2C(N)=O)C1	?	?	12µM*	?	18%	?
CC(C)=CCC[C@](C)(O)C1CC=C(C)CC1 (stereo partly drawn)	nt	nt	7%	nt	nt	0%
CCN(C(=O)c1cnc(N2CCOCC2)c2ccccc12)c1cc(C)ccc1C	i	nt	nt	i	0%	nt
Cc1c(C(=O)NCc2cccnc2)oc2ccccc12	i	-6%	3%	16µM*	-22%[38.3 µM]	-11%
COCCn1c(=N)c(C(=O)NCc2ccco2)cc2c(=O)n3ccccc3nc21	i	-2%	10µM*	i	-1%	?
C(#Cc1ccccc1)CN1CCOCC1	i	-3%	-4%	i	0%	1%
C=CCOc1ccc2cccc(/C=N/NC(=O)c3cc4cc([N+](=O)[O-])ccc4s3)c2c1	?	2%	?	i	20µM*	21µM*
CCN(CC)C(=O)Cn1c(=O)n(-c2ccc(Cl)cc2)c(=O)c2c3c(sc21)CCCCC3	i	nt	nt	i	0%	nt
COc1ccccc1NS(=O)(=O)c1ccc(-c2cc(C)no2)s1	7.3µM*	-2%	17%	?	2%	-6%
O=Cc1cn(CCC(=O)O)nc1-c1cccc(Br)c1	i	-4%	-1%	i	-1%	?
O=C(Nc1ccc(S(=O)(=O)NC2=NCCCCC2)cc1)c1cccs1	i	1%	-1%	i	1%	-6%
CC1(C)Cc2ccccc2C2=NNC(=O)C2=N1	?	-14%	?	?	-2%	8.2µM*
CCOC(=O)c1ccc(NC(=O)CC2C(=O)N(c3ccc(F)cc3)C(=O)N2Cc2cccnc2)cc1 (stereo not drawn)	nt	nt	nt	nt	1%	nt
CCC1=C(c2ccc(C)cc2)S(=O)(=O)N=C1N1CCC(C(=O)NCc2ccc(C)cc2)CC1	i	nt	nt	i	1%	nt

Screening results from PubChem.
